tim10-1 inh – growth inhibitors of tim10-1 mutant yeast, primary screen, luminescence, uHTS; AID 463190, 2010; hit rate 2.2% among 330,000; S. cerevisiae tim10-1 ts strain growth, BacTiter-Glo, 24 h; inhibition, % at 20 µM;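 active = inhibition of at least 40%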;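 also: mutant grown at 25 °C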
SUMO Mot1 rescue – yeast Mot1-301 growth rescue at high temperature, primary screen, SUMOylation pathway inhibitor project, S. cerevisiae, ATP luminescence, 38.5C. S. cerevisiae Mot1-301 growth rescue; percent above DMSO median, 100 means doubled. growth rescue, % at 18.8 µM. hit rate 1% among 320,000. AID 2716, 2010;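 active = every valid replicate shows activation above 250% relative to neutral control wells; inactive = the rest, any valid replicate at or below 250%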
tim23-1 inh – growth inhibitors of tim23-1 mutant yeast, primary screen, luminescence, uHTS; hit rate 1.3% among 330,000; inhibition, % at 20 µM; S. cerevisiae tim23-1 growth, BacTiter-Glo luminescence, 24 h; AID 463212, 2010;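 active = growth inhibition of the mutant yeast at or above 50%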;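 also: temperature-sensitive mutant grown at 25 °C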
TIM10 inh – growth inhibitors of isogenic TIM10 control yeast, primary screen, counter-screen for tim10-1 yeast inhibitor project, luminescence, uHTS | inhibition, % at 10 µM | hit rate 1.4% among 330,000 | S. cerevisiae TIM10 strain growth, BacTiter-Glo luminescence, 24 h;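 active = inhibition of 40% or more at the single tested concentration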;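 also: wild-type TIM10 isogenic control strain grown at permissive 25 °C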
PfHsp90 yeast 2 – growth inhibition of PfHsp90-expressing yeast, primary screen, antimalarial PfHsp90 inhibitor project, S. cerevisiae, BacTiter-Glo luminescence, single point, set 2; hit rate 0.32% among 310,000; BacTiter-Glo ATP, 48 h; yeast lacking PDR1 and PDR3 efflux regulators; inhibition, % at 9.4 µM;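 active = every replicate shows inhibition above about 80%, whatever the replicate mean, limit read from the data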
Each line names hits and unclear results; the compound was inactive in the other large screens; ! = not confirmed by another sample. A selection: hits, their analogues and other compounds. The true share with any hit is near 4.4%.

Clc1ccccc1CN(Cc1ccco1)Cc1nnnn1C1CCCC1	PfHsp90 yeast 2 85
Cc1ccc(S(=O)(=O)Oc2ccc(/C=C(/NC(=O)c3ccccc3)C(=O)O)cc2)cc1	SUMO Mot1 rescue 700
CCCc1ccc(NC(=O)C2CCCN(c3cnccn3)C2)cc1 (centres undefined)	none (no result: SUMO Mot1 rescue)
CCc1noc(C)c1C(=O)NNC(=O)COc1cc(C)ccc1C	none
O=C(NC(=S)N1CCCC1)c1ccc(Cl)cc1Cl	none
O=C(O)C1CCCCC1C(=O)Nc1ccc(S(=O)(=O)N2CCOCC2)cc1 (centres undefined)	none (no result: tim10-1 inh, SUMO Mot1 rescue, tim23-1 inh, TIM10 inh)
CC(C)c1cc(CNC(=O)C2CCC(=O)N(Cc3ccccc3F)C2)on1 (centres undefined)	none
O=C1/C(=C/c2ccncc2)CCC/C1=C\c1ccncc1	PfHsp90 yeast 2 102 (no result: tim10-1 inh, SUMO Mot1 rescue, tim23-1 inh, TIM10 inh)
CC(C)n1c(NCc2ccccc2O)nc2ccccc21	none
O=C1c2ccc(Oc3ccc([N+](=O)[O-])cc3)cc2C(=O)N1c1ccncc1	none
Cc1ccc(SCC(=O)Nc2ccc(N3CCOCC3)cc2)cc1C	none
C/C(=N\Nc1ccc(Cl)cc1)c1c(O)cc(C)oc1=O	SUMO Mot1 rescue 332
CCOc1ccccc1N(CC(=O)NC1CCCCC1)S(=O)(=O)c1ccc(C)cc1	none
O=C(NC1CC1)C1CCN(C2CCN(Cc3ccccc3C(F)(F)F)CC2)CC1	SUMO Mot1 rescue 313
O=C(NC1(Cc2ccccc2)CCN(Cc2ccc(-c3ccccc3)cc2)C1=O)c1ccccc1 (centres undefined)	none
CN[C@H](CC(=O)O)C(=O)O	SUMO Mot1 rescue 307
CCSc1nc(N)nc2c1ncn2C1OC(CO)C(O)C1O (centres undefined)	none (no result: tim10-1 inh, SUMO Mot1 rescue, tim23-1 inh, TIM10 inh)
S=C1NC2(CCCC2)N=C1c1ccccc1	SUMO Mot1 rescue 490
O=C(CCc1nnc(CCCCc2ccccc2)o1)N1CCCC(O)C1 (centres undefined)	SUMO Mot1 rescue 276
CC(=O)N1CCN(C(=O)COC(=O)CNC(=O)c2ccccc2C)CC1	none (no result: PfHsp90 yeast 2)
CSCC[C@H](NC(=O)[C@H](Cc1ccccc1)n1c(=O)[nH]c2ccccc2c1=O)C(=O)N1CCC[C@@H]1C(=O)O	SUMO Mot1 rescue 735
CC(OC(=O)c1ccc2ncsc2c1)C(=O)NC1CCCCC1C (centres undefined)	none
COc1ccc(N2CCN(c3c(S(=O)(=O)c4ccccc4)cnc4ccc(OC)cc34)CC2)cc1	PfHsp90 yeast 2 104
O=C(Nc1nc(-c2ccccc2)c(-c2ccccc2)o1)c1ccc(F)cc1	PfHsp90 yeast 2 105
COc1ccc(C(=O)NCC(=O)OCc2nc(N)nc(Nc3ccccc3C)n2)cc1	none
O=C(C1COc2ccccc2O1)N1CCN(c2nc3ccc([N+](=O)[O-])cc3s2)CC1 (centres undefined)	SUMO Mot1 rescue 535 (no result: PfHsp90 yeast 2)
Cc1ccc2nc(-c3ccc(NS(=O)(=O)c4c(C)n(C)c(=O)n(C)c4=O)cc3)sc2c1	SUMO Mot1 rescue 323
CC1=NN(c2ccccc2)C(=O)/C1=C\c1cn(-c2ccccc2)nc1C	none
CC(C)CN(C(=O)CCC(=O)OCC(=O)N(C)c1ccccc1)c1c(N)n(CC(C)C)c(=O)[nH]c1=O	SUMO Mot1 rescue 515
CCN(c1ccc(OC)cc1)S(=O)(=O)c1csc(C(N)=O)c1	SUMO Mot1 rescue 275
CC(C)N1CCN(c2ccc(OC[C@H]3CO[C@](Cn4cncn4)(c4ccc(Cl)cc4Cl)O3)cc2)CC1	SUMO Mot1 rescue 269, PfHsp90 yeast 2 101
O=C(Nc1nc(-c2ccccn2)cs1)c1ccc(-c2ccccc2F)o1	PfHsp90 yeast 2 96
Cc1n[nH]c(C)c1S(=O)(=O)N1CCN(S(=O)(=O)c2cccc(F)c2)CC1	none (no result: SUMO Mot1 rescue, PfHsp90 yeast 2)
CCn1cc(C(=O)N[C@H](C)c2ccccc2)c(=O)c2cc(F)c(N3CCN(C)CC3)cc21	SUMO Mot1 rescue 815 (no result: PfHsp90 yeast 2)
CC(OC(=O)CCN=C1NS(=O)(=O)c2ccccc21)C(=O)Nc1ccc(N(C)C)cc1 (centres undefined)	none
CN(C)/C=C(\C=O)c1ncc(C(F)(F)F)cc1Cl	SUMO Mot1 rescue 905
COc1cccc(CNC(=O)C(CC(C)C)NC(=O)c2ccccc2C)c1 (centres undefined)	none
Cc1ccc(CSc2nc3ccsc3c(=O)n2Cc2ccccn2)cc1	PfHsp90 yeast 2 78
CCCCC(=O)NC(c1cccs1)c1cc(Cl)c2cccnc2c1O (centres undefined)	PfHsp90 yeast 2 103
Cc1ccc(C)c(Nc2c([N+](=O)[O-])ccc3nonc23)c1	none
CC(c1nnnn1C1CCCCC1)N(Cc1ccccc1)Cc1cccnc1 (centres undefined)	SUMO Mot1 rescue 278
O=C(Cc1ccccc1)N/N=C/c1cccnc1	SUMO Mot1 rescue 313
O=C(CCCN1CCC(O)(c2ccc(Cl)cc2)CC1)c1ccc(F)cc1	SUMO Mot1 rescue 588!
COc1cc(/C=C(\C#N)c2nc3ccccc3[nH]2)cc(Br)c1OCc1ccccc1	SUMO Mot1 rescue 487 (no result: PfHsp90 yeast 2)
O=C(c1ccc(-c2ccccc2)c(F)c1)C1CCCN(C(=O)c2cncs2)C1 (centres undefined)	PfHsp90 yeast 2 89
COc1cc(C)ccc1OCc1cc(C(=O)N2CCN(C3CCCCC3)CC2)no1	none (no result: SUMO Mot1 rescue)
CCc1ccc(N(CC(=O)N2CCCCCC2)S(C)(=O)=O)cc1	none
COc1ccccc1C(=O)NCC(=O)OCC(=O)c1cccc2ccccc12	SUMO Mot1 rescue 321 (no result: PfHsp90 yeast 2)
NC(=NC(=O)c1ccc(Cl)cc1)N1N=CCC1c1ccccc1 (centres undefined)	none
CC1(c2nnc(-c3cccc(Cl)c3)o2)CC(c2cccc([N+](=O)[O-])c2)=NO1 (centres undefined)	none
O=C(COC(=O)CCC(=O)c1ccc(F)cc1)Nc1ccc(Cl)cn1	none
Cc1ccc(OCC(=O)O)c(-n2nc3ccccc3n2)c1	SUMO Mot1 rescue 340
Cc1ccc(C(=O)O)cc1-n1c(=O)n(Cc2ccccc2)c(=O)c2[nH]cnc21	none
CCc1ccc(OCC(=O)NNC(=S)NC(=O)C2CC2)c(Br)c1	PfHsp90 yeast 2 108
Cc1ccccc1C(=O)NC(=S)Nc1ccccc1C(=O)O	none
CCc1ccc(OCC(=O)OCC(=O)c2ccc3c(c2)NC(=O)CO3)cc1	none
CCN1CCN(Cc2ccc(NC(=O)c3cc(NC(=O)c4nccnc4N)cc(OC)c3)cc2C(F)(F)F)CC1	SUMO Mot1 rescue 353
CCCC(=O)NC(c1ccc(OC)c(OC)c1)c1cc(Cl)c2cccnc2c1O (centres undefined)	PfHsp90 yeast 2 100
Cc1ccc(N/N=C/c2cccnc2)cc1	SUMO Mot1 rescue 289
CCCOc1c(Br)cc(C(N)=O)cc1OCC	SUMO Mot1 rescue 316
CC(C)c1ccc(C2(C)NC(=O)N(CC(=O)NCC3COc4ccccc4O3)C2=O)cc1 (centres undefined)	none (no result: PfHsp90 yeast 2)
Cc1ccc(NC(=O)C2C(c3ccccc3)C2(Cl)Cl)c(C)c1 (centres undefined)	none (no result: PfHsp90 yeast 2)
Cn1c(COc2ccc(Cl)cc2Cl)nnc1SCC(=O)NCC1CCCO1 (centres undefined)	none
C[C@@H](NC(=O)[C@@H]1Cc2ccccc2CN1)C(=O)Nc1ccc2c(c1)OCCO2	none
